Measurements taken from the supplement of paper PMC10849652.
Of roughly 8,800 targets only a part is listed; those with a hit were picked by preference. About 0.5% of all pairs of compound and target were hits.

Tests used:
Test in all cases: log2 fold change, soluble protein after heating vs DMSO (PISA); higher = thermal stabilisation; K562 lysate, 10 uM; active = over 0.2 and 3.5 SD of the protein, either way, in both replicates (recomputed)
erlotinib = compound: C#Cc1cccc(Nc2ncnc3cc(OCCOC)c(OCCOC)cc23)c1 [erlotinib]
Summary of the method: (§1)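 Log-two fold change in thermal stability relative to solvent controls is reported from duplicates. For each sample, crude K562 extract from dounce-homogenised pellets in PBS pH 7.4 with 1 mM MgCl2, at 1 mg/mL protein, was treated with 10 μM compound for 30 min. Aliquots heated for 3 min across 48°C-58°C were pooled, brought to 0.5% NP-40 at 4°C and cleared at 21,000xg for 90 min. The supernatant was quantified by TMTpro 16plex LC-MS/MS with channel sums equalised.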

[1] = compound: C/C(=N\NC(=O)C1=CC(=CC=C1)S(=O)(=O)N2CCOCC2)/C3=C(C=CC(=C3)Cl)O
Summary of the method: as §1

[2] = compound: C1=CC(=CC=C1C2=NC3=C(N2)C=C(C=C3)C(=O)N)OC4=CC=C(C=C4)Cl
Summary of the method: as §1

[3] = compound: C1=CC2=C(C=CC(=C2)/C=C\3/C(=O)NC(=NCC4=CC=CS4)S3)N=C1
Summary of the method: as §1

[4] = compound: C1=CC2=NC=CN=C2C=C1/C=C/3\C(=O)NC(=O)S3
Summary of the method: as §1

[5] = compound: C1=CC=C(C=C1)C2=NC(=C(N2)C3=CC=NC=C3)C4=CC(=C(C=C4)Cl)O
Summary of the method: as §1

[6] = compound: C1=CC=C2C(=C1)C3=NNC4=CC=CC(=C43)C2=O
Summary of the method: as §1

[7] = compound: C1CCN(C1)C(=O)NC2=CC=CC(=C2)NC3=NC=C(C(=N3)NCCC4=CN=CN4)Br
Summary of the method: as §1

[8] = compound: C1CN(CCC1(CC2=CC=C(C=C2)Cl)N)C3=NC=NC4=C3C=CN4
Summary of the method: as §1

IRAK-1-4 Inhibitor I = compound: C1COCCN1CCN2C3=CC=CC=C3N=C2NC(=O)C4=CC(=CC=C4)[N+](=O)[O-] [IRAK-1-4 Inhibitor I]
Summary of the method: as §1

Measured: log2 fold change

EEF1A1P5 (UniProt Q5VTE0)
inactive: erlotinib 0.014 | [1] -0.054 | [2] 0.023 | [3] 0 | [4] 0.001 | [5] -0.01 | [6] -0.065 | [7] -0.048 | [8] 0.022 | IRAK-1-4 Inhibitor I 0.003

EXTL2 (UniProt Q9UBQ6)
Chain of UniProt Q9UBQ6 (Q9UBQ6 whole entry, looked up): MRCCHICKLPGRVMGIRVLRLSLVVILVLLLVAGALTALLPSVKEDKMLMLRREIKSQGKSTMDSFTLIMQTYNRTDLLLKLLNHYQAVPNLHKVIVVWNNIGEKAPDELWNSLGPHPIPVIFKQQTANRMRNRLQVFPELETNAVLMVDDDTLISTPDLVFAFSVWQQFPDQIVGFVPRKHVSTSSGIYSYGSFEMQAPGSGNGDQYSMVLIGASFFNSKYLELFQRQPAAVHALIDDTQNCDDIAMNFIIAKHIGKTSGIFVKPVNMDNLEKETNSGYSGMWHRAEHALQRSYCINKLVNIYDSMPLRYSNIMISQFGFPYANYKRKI
inactive: erlotinib -0.02 | [1] -0.037 | [2] 0.072 | [3] 0.103 | [4] -0.443 | [5] 0 | [6] 0.092 | [7] 0.003 | [8] -0.007 | IRAK-1-4 Inhibitor I -0.049

ERCC4 (UniProt Q92889)
Chain of UniProt Q92889 (Q92889 whole entry, looked up): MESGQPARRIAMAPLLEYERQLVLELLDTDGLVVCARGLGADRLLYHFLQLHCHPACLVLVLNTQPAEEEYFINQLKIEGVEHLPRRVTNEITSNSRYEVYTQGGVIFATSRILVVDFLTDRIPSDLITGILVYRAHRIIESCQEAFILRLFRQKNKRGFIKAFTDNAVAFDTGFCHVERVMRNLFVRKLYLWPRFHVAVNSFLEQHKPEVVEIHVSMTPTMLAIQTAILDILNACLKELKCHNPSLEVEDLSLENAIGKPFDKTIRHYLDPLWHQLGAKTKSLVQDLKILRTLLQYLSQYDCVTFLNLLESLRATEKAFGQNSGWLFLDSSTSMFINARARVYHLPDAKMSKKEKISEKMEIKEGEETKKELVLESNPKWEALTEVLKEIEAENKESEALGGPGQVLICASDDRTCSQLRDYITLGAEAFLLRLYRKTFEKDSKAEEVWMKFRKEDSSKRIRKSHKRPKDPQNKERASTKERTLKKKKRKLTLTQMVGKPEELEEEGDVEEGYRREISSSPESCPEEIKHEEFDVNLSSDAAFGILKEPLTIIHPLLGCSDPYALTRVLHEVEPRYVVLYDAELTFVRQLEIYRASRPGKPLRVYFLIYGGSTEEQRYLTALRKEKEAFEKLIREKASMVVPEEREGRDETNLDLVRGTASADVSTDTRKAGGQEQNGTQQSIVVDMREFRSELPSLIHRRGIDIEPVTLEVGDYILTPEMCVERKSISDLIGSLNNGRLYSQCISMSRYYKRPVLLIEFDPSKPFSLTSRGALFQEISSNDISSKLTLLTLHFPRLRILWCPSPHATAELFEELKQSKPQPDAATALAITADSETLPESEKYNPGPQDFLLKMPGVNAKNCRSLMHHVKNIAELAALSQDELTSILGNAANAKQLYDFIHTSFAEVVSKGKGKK
inactive: erlotinib -0.008 | [1] -0.04 | [2] 0.033 | [3] 0.015 | [4] -0.021 | [5] -0.003 | [6] -0.096 | [7] -0.006 | [8] 0.051 | IRAK-1-4 Inhibitor I 0.029

FAM118B (UniProt Q9BPY3)
inactive: erlotinib -0.004 | [1] 0.051 | [2] 0.004 | [3] 0.061 | [4] 0.03 | [5] -0.01 | [6] -0.012 | [7] 0.013 | [8] -0.004 | IRAK-1-4 Inhibitor I -0.03

GIGYF2 (UniProt Q6Y7W6)
Chain of UniProt Q6Y7W6 (Q6Y7W6 whole entry, looked up): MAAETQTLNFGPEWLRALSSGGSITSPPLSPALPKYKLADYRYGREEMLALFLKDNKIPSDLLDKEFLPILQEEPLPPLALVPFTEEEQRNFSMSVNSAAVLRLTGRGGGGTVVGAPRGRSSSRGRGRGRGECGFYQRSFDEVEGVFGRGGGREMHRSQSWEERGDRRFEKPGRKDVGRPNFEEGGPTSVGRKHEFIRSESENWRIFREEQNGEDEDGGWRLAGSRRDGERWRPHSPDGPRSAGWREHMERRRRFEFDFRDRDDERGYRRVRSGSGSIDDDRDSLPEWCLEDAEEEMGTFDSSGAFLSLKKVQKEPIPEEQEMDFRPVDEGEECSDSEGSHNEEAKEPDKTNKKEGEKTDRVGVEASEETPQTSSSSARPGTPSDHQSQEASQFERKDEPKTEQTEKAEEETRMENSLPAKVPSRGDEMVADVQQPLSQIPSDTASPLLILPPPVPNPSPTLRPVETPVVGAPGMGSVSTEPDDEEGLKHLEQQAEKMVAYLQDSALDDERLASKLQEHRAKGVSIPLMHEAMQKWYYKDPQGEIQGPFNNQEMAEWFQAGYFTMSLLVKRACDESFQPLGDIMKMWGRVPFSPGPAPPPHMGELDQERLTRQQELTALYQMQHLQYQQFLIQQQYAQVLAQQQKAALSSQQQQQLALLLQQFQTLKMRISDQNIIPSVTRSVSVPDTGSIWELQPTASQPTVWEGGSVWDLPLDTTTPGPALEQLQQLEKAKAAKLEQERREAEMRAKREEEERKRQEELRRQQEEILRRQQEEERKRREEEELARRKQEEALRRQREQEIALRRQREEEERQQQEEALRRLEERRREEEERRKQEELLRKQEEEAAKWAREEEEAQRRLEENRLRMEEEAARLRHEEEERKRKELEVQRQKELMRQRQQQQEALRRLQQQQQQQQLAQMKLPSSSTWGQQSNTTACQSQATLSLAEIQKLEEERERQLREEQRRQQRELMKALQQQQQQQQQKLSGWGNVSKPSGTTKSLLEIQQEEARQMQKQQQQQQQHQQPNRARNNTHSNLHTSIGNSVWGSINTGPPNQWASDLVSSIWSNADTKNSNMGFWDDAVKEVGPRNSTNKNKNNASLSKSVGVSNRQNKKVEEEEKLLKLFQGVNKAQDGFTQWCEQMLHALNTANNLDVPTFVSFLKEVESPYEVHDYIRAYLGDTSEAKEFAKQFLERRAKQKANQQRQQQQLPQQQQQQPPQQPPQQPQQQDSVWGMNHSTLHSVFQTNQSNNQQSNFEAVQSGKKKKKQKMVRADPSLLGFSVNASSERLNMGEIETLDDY
inactive: erlotinib -0.011 | [1] -0.033 | [2] -0.024 | [3] -0.016 | [4] 0.018 | [5] 0.005 | [6] -0.005 | [7] 0.006 | [8] -0.005 | IRAK-1-4 Inhibitor I 0.002

EGLN1 (UniProt Q9GZT9)
Chain of UniProt Q9GZT9 (Q9GZT9 whole entry, looked up): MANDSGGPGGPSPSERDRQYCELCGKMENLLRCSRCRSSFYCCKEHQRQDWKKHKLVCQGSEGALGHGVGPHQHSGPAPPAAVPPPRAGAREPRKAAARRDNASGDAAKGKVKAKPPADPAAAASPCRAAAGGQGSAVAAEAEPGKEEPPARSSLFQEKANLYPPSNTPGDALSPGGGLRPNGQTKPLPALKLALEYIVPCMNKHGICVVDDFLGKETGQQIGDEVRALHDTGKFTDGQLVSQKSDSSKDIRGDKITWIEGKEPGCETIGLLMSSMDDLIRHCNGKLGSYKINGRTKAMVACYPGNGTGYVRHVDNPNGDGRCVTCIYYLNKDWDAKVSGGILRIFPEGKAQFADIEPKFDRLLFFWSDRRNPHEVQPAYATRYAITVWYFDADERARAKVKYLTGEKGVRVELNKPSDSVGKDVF
inactive: erlotinib 0.006 | [1] 0.016 | [2] 0.034 | [3] 0.028 | [4] -0.027 | [5] 0.006 | [6] -0.005 | [7] 0.015 | [8] -0.019 | IRAK-1-4 Inhibitor I -0.021

FARSB (UniProt Q9NSD9)
inactive: erlotinib -0.004 | [1] 0.019 | [2] -0.007 | [3] -0.01 | [4] -0.02 | [5] 0.039 | [6] -0.021 | [7] -0.004 | [8] 0.011 | IRAK-1-4 Inhibitor I -0.027

GEMIN4 (UniProt P57678)
inactive: erlotinib 0.023 | [1] -0.029 | [2] -0.036 | [3] 0.046 | [4] 0.038 | [5] -0.017 | [6] -0.032 | [7] -0.004 | [8] 0.018 | IRAK-1-4 Inhibitor I -0.023

GEMIN2 (UniProt O14893)
inactive: erlotinib 0.032 | [1] 0.047 | [2] -0.001 | [3] 0.053 | [4] 0.028 | [5] 0.015 | [6] -0.11 | [7] -0.007 | [8] 0.011 | IRAK-1-4 Inhibitor I 0.05

GGT7 (UniProt Q9UJ14)
Chain of UniProt Q9UJ14 (Q9UJ14 whole entry, looked up): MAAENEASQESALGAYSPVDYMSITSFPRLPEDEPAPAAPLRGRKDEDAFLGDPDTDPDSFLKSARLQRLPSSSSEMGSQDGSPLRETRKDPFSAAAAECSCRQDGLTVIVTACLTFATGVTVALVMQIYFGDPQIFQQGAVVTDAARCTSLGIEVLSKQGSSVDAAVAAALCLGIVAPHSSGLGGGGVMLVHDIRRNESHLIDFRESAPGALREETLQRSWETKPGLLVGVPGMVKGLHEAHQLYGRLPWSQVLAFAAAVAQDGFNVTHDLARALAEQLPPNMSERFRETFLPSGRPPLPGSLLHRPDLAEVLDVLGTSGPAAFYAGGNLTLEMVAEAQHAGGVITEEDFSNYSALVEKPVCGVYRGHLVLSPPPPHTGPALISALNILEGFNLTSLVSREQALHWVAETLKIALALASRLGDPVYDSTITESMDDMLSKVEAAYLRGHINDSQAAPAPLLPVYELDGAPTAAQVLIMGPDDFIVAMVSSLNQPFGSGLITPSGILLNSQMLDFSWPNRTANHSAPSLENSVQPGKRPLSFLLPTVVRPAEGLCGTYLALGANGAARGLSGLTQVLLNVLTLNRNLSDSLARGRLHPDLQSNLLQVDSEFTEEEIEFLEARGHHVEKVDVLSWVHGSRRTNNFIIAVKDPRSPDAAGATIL
inactive: erlotinib -0.04 | [1] 0.07 | [2] 0.021 | [3] -0.116 | [4] 0.094 | [5] -0.059 | [6] 0.018 | [7] 0.026 | [8] -0.023 | IRAK-1-4 Inhibitor I 0.027

EFCAB14 (UniProt O75071)
inactive: erlotinib 0.019 | [1] 0.115 | [2] 0.043 | [3] -0.036 | [4] -0.019 | [5] -0.042 | [6] -0.022 | [7] 0.01 | [8] 0.042 | IRAK-1-4 Inhibitor I 0.011

EDC3 (UniProt Q96F86)
inactive: erlotinib -0.008 | [1] -0.01 | [2] -0.023 | [3] -0.02 | [4] -0.031 | [5] 0.035 | [6] -0.011 | [7] -0.027 | [8] -0.013 | IRAK-1-4 Inhibitor I 0

EPB41 (UniProt P11171)
Chain of UniProt P11171 (P11171 whole entry, looked up): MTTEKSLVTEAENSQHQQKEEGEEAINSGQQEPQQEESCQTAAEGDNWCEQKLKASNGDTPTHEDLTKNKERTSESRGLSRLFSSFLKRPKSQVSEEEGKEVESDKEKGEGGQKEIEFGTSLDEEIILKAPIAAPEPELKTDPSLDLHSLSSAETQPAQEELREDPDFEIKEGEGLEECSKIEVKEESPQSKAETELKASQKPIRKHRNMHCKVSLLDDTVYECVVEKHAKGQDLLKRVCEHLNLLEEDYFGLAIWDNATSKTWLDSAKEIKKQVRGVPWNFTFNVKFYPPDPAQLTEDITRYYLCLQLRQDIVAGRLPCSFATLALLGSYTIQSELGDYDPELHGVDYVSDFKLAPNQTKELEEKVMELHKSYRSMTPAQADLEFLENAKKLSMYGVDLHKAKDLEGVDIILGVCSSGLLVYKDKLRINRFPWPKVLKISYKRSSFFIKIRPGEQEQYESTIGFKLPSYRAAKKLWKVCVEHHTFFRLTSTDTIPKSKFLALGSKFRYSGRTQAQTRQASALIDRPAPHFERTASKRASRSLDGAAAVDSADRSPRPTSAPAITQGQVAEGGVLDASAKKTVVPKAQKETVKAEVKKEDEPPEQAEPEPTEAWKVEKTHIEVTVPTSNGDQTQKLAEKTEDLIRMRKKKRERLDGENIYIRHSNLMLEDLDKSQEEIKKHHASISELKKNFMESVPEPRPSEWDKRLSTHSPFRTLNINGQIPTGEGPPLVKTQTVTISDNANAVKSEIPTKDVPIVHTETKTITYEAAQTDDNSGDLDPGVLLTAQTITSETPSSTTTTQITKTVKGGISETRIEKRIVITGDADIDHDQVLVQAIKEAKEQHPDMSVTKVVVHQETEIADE
inactive: erlotinib -0.024 | [1] -0.021 | [2] -0.068 | [3] 0.006 | [4] -0.005 | [5] 0 | [6] 0.014 | [7] 0.004 | [8] 0.008 | IRAK-1-4 Inhibitor I -0.028

ERAL1 (UniProt O75616)
Chain of UniProt O75616 (O75616 whole entry, looked up): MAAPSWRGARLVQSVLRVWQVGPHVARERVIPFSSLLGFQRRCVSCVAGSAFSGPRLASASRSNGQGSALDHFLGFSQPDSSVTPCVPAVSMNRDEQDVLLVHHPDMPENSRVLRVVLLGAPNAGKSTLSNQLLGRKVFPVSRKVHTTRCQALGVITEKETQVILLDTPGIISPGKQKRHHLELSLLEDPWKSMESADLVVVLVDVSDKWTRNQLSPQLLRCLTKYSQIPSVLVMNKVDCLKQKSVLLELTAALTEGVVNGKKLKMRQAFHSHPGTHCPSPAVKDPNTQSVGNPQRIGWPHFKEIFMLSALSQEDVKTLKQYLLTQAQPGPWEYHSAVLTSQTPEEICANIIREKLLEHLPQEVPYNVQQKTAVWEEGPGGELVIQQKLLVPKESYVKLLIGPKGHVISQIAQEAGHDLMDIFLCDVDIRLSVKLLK
inactive: erlotinib -0.016 | [1] -0.003 | [2] 0.05 | [3] -0.014 | [4] 0.03 | [5] 0.015 | [6] -0.027 | [7] -0.041 | [8] -0.047 | IRAK-1-4 Inhibitor I -0.042

FAM120B (UniProt Q96EK7)
inactive: erlotinib 0.056 | [1] -0.032 | [2] 0.036 | [3] 0.035 | [4] 0.02 | [5] -0.004 | [6] 0.044 | [7] -0.013 | [8] 0.007 | IRAK-1-4 Inhibitor I 0.009
